# Reference: PubChem BioAssay
# Calls of active or inactive are those of the source.
# Legend:
# [1] = anti-His antibody binders, primary screen, artefact control for SMM control protein annotation, biochemical, small-molecule microarray, 635 nm fluorescence (AID 1128); conditions: anti-His Alexa647 antibody binding, higher = more signal;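 further: score merges feature fluorescence with signal-to-noise for each printed compound spot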
# [2] = test system: Human papillomavirus type 1a E7 protein (residues 1-88); experiment: HPV1a E7 small-molecule binders, primary screen, biochemical, small-molecule microarray, residues 1-88, 635 nm (AID 1129); conditions: small-molecule microarray binding, fluorescence 635 nm; higher = more signal
# [3] = target: Focal adhesion kinase 1 (Homo sapiens) (UniProt Q05397); experiment: small-molecule microarray binders of FAK, primary screen, biochemical, 635/667 nm fluorescence, BSA, DTT (AID 1130); conditions: PTK2 binding, 635 nm fluorescence, higher = more signal;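 further: composite of spot emission at 667 nm and signal to noise over triplicate slides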
# Focal adhesion kinase 1 (Homo sapiens), sequence (Q05397 whole entry, looked up): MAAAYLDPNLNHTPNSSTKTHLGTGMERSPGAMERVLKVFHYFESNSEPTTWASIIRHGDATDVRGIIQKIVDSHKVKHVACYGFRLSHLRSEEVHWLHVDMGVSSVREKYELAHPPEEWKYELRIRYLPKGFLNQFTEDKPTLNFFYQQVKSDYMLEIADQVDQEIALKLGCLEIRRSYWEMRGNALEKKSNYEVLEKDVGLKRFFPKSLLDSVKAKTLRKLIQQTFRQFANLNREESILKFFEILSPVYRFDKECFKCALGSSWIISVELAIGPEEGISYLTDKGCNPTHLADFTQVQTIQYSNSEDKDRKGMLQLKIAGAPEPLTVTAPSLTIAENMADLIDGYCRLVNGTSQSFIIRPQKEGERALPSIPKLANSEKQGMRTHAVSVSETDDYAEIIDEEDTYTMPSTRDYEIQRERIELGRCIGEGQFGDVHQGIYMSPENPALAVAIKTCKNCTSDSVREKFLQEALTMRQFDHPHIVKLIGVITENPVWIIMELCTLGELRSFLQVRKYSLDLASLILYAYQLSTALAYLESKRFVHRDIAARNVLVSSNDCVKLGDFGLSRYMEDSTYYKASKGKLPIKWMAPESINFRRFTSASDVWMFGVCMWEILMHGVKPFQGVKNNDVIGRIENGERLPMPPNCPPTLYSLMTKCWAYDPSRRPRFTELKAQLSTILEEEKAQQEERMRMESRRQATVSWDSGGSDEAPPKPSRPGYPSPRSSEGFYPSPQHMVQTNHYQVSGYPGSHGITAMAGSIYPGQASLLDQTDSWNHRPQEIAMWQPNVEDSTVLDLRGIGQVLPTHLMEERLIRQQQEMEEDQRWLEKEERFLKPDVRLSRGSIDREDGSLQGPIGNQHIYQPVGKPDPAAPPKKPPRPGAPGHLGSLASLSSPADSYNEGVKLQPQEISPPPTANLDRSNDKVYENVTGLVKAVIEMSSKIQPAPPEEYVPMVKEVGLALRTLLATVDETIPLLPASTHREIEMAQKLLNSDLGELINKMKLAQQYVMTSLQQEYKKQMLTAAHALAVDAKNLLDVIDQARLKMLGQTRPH
# [4] = test system: Fibrinogen (Alexa647-labelled); experiment: fibrinogen binders on compound microarrays, profiling panel, artefact control for SMM control-protein annotation, biochemical, small-molecule microarray, 635/667 nm fluorescence (AID 1131); conditions: fibrinogen-A647 binding fluorescence, higher = more signal;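 further: z-score merges 667 nm fluorescence with per-spot signal-to-noise over triplicate slides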
# [5] = target: Follistatin (Homo sapiens) (UniProt P19883); experiment: follistatin binders on small-molecule microarrays, primary screen, biochemical, small-molecule microarray, 635/667 nm fluorescence (AID 1132); conditions: FST binding, 635 nm fluorescence, higher = more signal
# Follistatin (Homo sapiens), sequence (P19883 whole entry, looked up): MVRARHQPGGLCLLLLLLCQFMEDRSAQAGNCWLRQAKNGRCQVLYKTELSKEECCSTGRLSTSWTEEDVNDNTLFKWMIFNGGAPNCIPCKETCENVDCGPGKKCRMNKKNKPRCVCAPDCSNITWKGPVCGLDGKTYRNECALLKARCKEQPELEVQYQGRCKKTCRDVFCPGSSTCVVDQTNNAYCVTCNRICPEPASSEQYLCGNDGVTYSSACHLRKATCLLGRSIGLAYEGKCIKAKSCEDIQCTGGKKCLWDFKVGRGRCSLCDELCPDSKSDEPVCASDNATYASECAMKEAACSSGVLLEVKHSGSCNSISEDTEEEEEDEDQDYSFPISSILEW
# [6] = target: Fibroblast growth factor 2 (Homo sapiens) (UniProt P09038); experiment: FGF2 binders on small-molecule microarrays, primary screen, biochemical, small-molecule microarray, 635/667 nm fluorescence (AID 1133); conditions: small-molecule microarray binding, FGF2, fluorescence 635/667; higher = more signal
# Fibroblast growth factor 2 (Homo sapiens), sequence (P09038 whole entry, looked up): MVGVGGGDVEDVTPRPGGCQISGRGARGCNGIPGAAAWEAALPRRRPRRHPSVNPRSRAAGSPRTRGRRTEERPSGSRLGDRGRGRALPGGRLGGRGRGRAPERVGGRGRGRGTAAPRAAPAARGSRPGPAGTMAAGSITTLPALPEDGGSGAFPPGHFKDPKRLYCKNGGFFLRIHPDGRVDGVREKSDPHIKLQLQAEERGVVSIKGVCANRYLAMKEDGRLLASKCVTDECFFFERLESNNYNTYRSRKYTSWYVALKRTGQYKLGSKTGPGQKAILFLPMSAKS
# [7] = mitochondrial membrane potential change in A549 cells, profiling panel, cell-based, JC-1 fluorescence, basal, 24 h, 100 nL (AID 1138); conditions: higher = more signal;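 further: A549 lung adenocarcinoma cells under basal conditions with no added stimulus; test concentration not given here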
# Lefty1 = Lefty1 binders on small-molecule microarrays, primary screen, biochemical, small-molecule microarray, 635/667 nm fluorescence (AID 1139); conditions: small-molecule microarray binding, fluorescence 635/667; higher = more signal
# [8] = test system: wheat germ agglutinin (Triticum aestivum), Alexa647-labelled; experiment: wheat germ agglutinin binders on compound microarrays, profiling panel, artefact control for SMM control-protein annotation, biochemical, small-molecule microarray, 635/667 nm fluorescence (AID 1140); conditions: WGA-A647 binding, 635 nm fluorescence, higher = more signal;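 further: score merges 667 nm feature emission with signal to noise over triplicate slides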
# [9] = target: Luciferin 4-monooxygenase (Photinus pyralis) (UniProt P08659); experiment: firefly luciferase enzyme inhibitors, primary screen, biochemical, luminescence, purified enzyme, 2006 set (AID 1141); conditions: SteadyGlo luminescence, 30 min, higher = more signal, called active from +8 up or from −8 down;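 further: cell-free assay with purified firefly luciferase at 100 ng per well in PBS; test concentration not given here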
# Luciferin 4-monooxygenase (Photinus pyralis), sequence (P08659 whole entry, looked up): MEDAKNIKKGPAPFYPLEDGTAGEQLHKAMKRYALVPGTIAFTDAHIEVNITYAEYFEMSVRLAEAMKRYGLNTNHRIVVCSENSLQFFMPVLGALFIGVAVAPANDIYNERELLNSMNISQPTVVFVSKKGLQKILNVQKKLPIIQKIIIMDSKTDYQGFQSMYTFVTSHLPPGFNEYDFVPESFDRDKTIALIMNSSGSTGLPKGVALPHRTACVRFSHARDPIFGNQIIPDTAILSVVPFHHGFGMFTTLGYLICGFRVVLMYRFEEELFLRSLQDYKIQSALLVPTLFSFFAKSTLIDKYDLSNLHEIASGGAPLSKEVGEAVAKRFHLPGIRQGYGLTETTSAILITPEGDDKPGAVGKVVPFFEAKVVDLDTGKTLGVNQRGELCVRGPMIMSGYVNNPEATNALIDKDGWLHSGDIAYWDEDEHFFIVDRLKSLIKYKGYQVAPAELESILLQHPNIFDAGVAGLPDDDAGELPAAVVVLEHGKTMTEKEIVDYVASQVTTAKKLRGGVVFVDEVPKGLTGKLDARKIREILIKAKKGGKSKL
SMILES,composite z-score [1],composite z-score [2],composite z-score [3],composite z-score [4],composite z-score [5],composite z-score [6],z-score [7],composite z-score (Lefty1),composite z-score [8],z-score [9]
COc1ccc(COC(=O)NN=C2C[C@@H](O)[C@@H](O)[C@@H]3[C@@H]4C(=O)N(c5ccc(F)cc5F)C(=O)[C@@H]4CC[C@H]23)cc1,0.524,-0.199,0.168,0.89,-0.469,0.0314,-0.654,-0.773,0.4,0.732 (inactive)
CCN1C(=O)[C@@H]2[C@H]3C(=CC[C@@H]2C1=O)C1(OCCCO1)[C@H]1O[C@H]1[C@H]3O,0.841,1.04,0.162,0.982,1.12,0.944,-2.41,0.946,0.692,-26.1 (active)
CC(CCN1CCCCc2nc(C)c(C)cc21)=NO[C@@H](C)c1cn([C@H](CO)Cc2ccccc2)nn1,1.67,0.285,0.321,0.624,0.915,0.545,0.868,0.828,-0.101,0.175 (inactive)
O=c1n(-c2ccccc2)c(=O)n2n1CC[C@@H]1C(=NOCc3ccccc3)[C@H]3O[C@H]3[C@@H](O)[C@@H]12,0.103,-0.0945,0.0844,-0.468,0.265,0.373,0.397,0.293,0.0398,0.0189 (inactive)
CO[C@H]1COC(=O)[C@H](C)NC(=O)CC=C[C@@H](C)[C@H](OC)COC(=O)[C@@H](OCc2ccccc2)C=C[C@@H]1C,-0.435,-0.611,-0.329,0.029,1.21,0.618,0.805,0.529,-1.25,-0.231 (inactive)
O=C(C=Cc1ccc2c(c1)OCO2)c1ccc(F)cc1,0.877,-0.575,-0.174,0.0796,0.853,1.31,-0.0292,1.21,-0.177,-6.89 (inactive)
COc1cccc([C@H]2Oc3ccc(OC)cc3C(=NO[C@@H](C)c3cn([C@H](CO)Cc4ccccc4)nn3)[C@@H]2O)c1,-2.13,-0.92,-0.104,0.778,-0.476,0.109,-1.09,0.102,0.305,-0.0592 (inactive)
CC(C)(C)N1C(=O)[C@H]2[C@H]3[C@H](O)[C@H](O)CC(=O)[C@@H]3CC[C@H]2C1=O,-0.0303,0.237,-0.0066,-0.642,0.539,1.08,-0.662,0.49,0.138,0.166 (inactive)
CCOC(=O)[C@H](CC(C)C)NC(=O)CCC1CC(OC(=O)NCCc2ccc(F)cc2)CC2(CCCC(COC(=O)NCCC(C)C)O2)O1 (stereo not given in full),1.79,0.0471,0.459,0.818,0.601,0.0263,0.427,0.304,0.421,0.403 (inactive)
O=C1C[C@@H](O)[C@@H](O)[C@@H]2[C@@H]3C(=O)N(Cc4ccccc4)C(=O)[C@@H]3CC[C@@H]12,0.467,0.789,0.0901,0.547,0.892,0.895,-0.305,0.551,0.0697,-0.0665 (inactive)
COc1ccc(O[C@@H]2[C@H](O)CO[C@H]2C=Cc2ccccc2)cc1,0.326,-0.437,0.051,0.173,-0.117,0.117,1.66,-0.208,0.0385,-1.69 (inactive)
COC(=O)CC=C[C@@H](C)[C@@H](C=NO[C@@H]1O[C@H](COC(C)=O)[C@@H](OC(C)=O)[C@H](OC(C)=O)[C@H]1OC(C)=O)OC,0.662,0.036,0.107,-0.0528,-0.186,-0.347,-0.361,-0.268,-0.421,0.86 (inactive)
CCOC(=O)NN=C1C[C@@H](O)[C@@H](O)[C@@H]2[C@@H]3C(=O)N([C@@H](C)c4ccccc4)C(=O)[C@@H]3CC[C@H]12,0.236,0.416,-0.35,0.65,0.285,0.166,-0.877,0.246,0.152,0.846 (inactive)
O=C1C=C[C@@H](O)[C@@H]2[C@@H]3C(=O)N(c4ccc(F)cc4F)C(=O)[C@@H]3CC[C@@H]12,-0.0956,0.437,0.103,0.61,0.791,0.602,0.784,0.564,0.215,-1.71 (inactive)
CCOC(=O)CCN1C(=O)[C@H]2[C@H]3[C@H](O)[C@H](O)CC(=NOCc4ccccc4)[C@H]3CC[C@H]2C1=O,0.0669,-0.469,-0.017,0.658,-0.851,-0.772,0.229,-0.579,0.343,0.563 (inactive)
CO[C@H]1COC(=O)CC=C[C@H](C)COC(=O)[C@@H](C)NC(=O)CC=C[C@@H]1C,2.07,-0.696,-0.775,-1.32,1.29,0.654,-1.61,1.72,-0.52,0.917 (inactive)
